From ChEMBL document CHEMBL4888484, “Replenishing the malaria drug discovery pipeline: Screening and hit evaluation of the MMV Hit Generation Library 1 (HGL1) against asexual blood stage Plasmodium falciparum ,using a nano luciferase reporter read-out” (2022)
Out of some 4,800 compounds screened, about 420 (8.8%) showed an effect of 50% or more. The entries come from a sample that favours strong results as a whole.

Tested on: Plasmodium falciparum
Experiment: Confirmatory screen in NF54 nanoGlo assay, in single point, at 2uM, 72h
Type: functional, Erythrocyte
Settings: timepoint 72 hour

Q: With `CC(C)n1ccc(CN2CCC[C@H](c3cc(C(F)(F)F)[nH]n3)C2)n1` as the compound, how does the “% Inhibition” value read?
A: -9%

Q: With `CN(c1ccc(Br)cc1)S(=O)(=O)c1ccc2c(c1)CCN2C(=O)C1CCC1` as the compound, how does the “% Inhibition” value read?
A: -7%

Q: With `COc1ccc(-c2c[n+](-c3ccc(Cl)cc3)c3n2CCCCC3)cc1` as the compound, how does the “% Inhibition” value read?
A: 60%

Q: How did the “% Inhibition” value turn out when `CCCCN1C(=O)[C@H]2[C@H]([C@H](O)c3ccc(Cl)cc3)N[C@@]3(C(=O)Nc4ccccc43)[C@H]2C1=O` was run?
A: 25%

Q: `O=C(c1ccoc1)N1CCC[C@H](C(=O)N2CCN(C(c3ccccc3)c3ccccc3)CC2)C1` was tested. Which “% Inhibition” value did it give?
A: -1%

Q: Which “% Inhibition” value does the source give for `COc1cccc(S(=O)(=O)N2CCCN(Cc3ccncc3)[C@H](c3ccccc3)CC(=O)NCC2)c1` here?
A: 92%

Q: `CN1CCN([C@H]2CCN(c3ccnc4ccc(Cl)cc34)C[C@H]2CCCO)CC1` was tested. Which “% Inhibition” value did it give?
A: 26%

Q: With `CCn1c(C)cc(C(=O)O[C@@H](C)C(=O)Nc2ncccn2)c1C` as the compound, how does the “% Inhibition” value read?
A: -4%

Q: With `c1ccc(-c2noc(-c3ccc(NC4CCCCC4)nn3)n2)cc1` as the compound, how does the “% Inhibition” value read?
A: 55%

Q: `Cc1c(-c2nn(-c3ccccc3)c(-c3cnn(C)c3C)c2Cl)cnn1C` was tested. Which “% Inhibition” value did it give?
A: -4%

Q: `Clc1cc(CNCCc2ccccc2)ccc1OCc1ccccc1` was tested. Which “% Inhibition” value did it give?
A: -6%

Q: How did the “% Inhibition” value turn out when `CCCN(CCC)CCN1C(=O)[C@@H]2C(C(=O)Nc3cc(Cl)cc(Cl)c3)[C@@H]3C=C[C@]2(O3)C1C(=O)NC1CCCCC1` (some centres not stated) was run?
A: -3%

Q: How did the “% Inhibition” value turn out when `CC(C)(C)NC(=O)CNC(=O)c1cccc(F)c1` was run?
A: -13%

Q: With `Cc1cc(-c2nnc3n2CC(C)(C)CC3)c(C)o1` as the compound, how does the “% Inhibition” value read?
A: 2%

Q: How did the “% Inhibition” value turn out when `CCC[C@@]1(C)C(=O)NCCN1Cc1nnc(-c2ccc(Cl)cc2)n1C` was run?
A: -10%

Q: Which “% Inhibition” value does the source give for `CNC(=O)c1cc(Br)cnc1NC` here?
A: 3%

Q: `Cc1cc(C)cc(NC(=O)CCn2c(=O)cc(C(F)(F)F)c3cn(C(C)C)nc32)c1` was tested. Which “% Inhibition” value did it give?
A: -14%

Q: How did the “% Inhibition” value turn out when `C[C@@]12CCCCN1CCCc1c2[nH]c2ccccc12` was run?
A: -15%

Q: `O=S(=O)(c1ccccc1C(F)(F)F)N1CC[C@]2(CCN(c3cccnc3)C2)C1` was tested. Which “% Inhibition” value did it give?
A: -2%

Q: Which “% Inhibition” value does the source give for `CC(C)N(CCCNC(=O)c1cnn2c3c(cnc12)CCCCCC3)Cc1ccccc1` here?
A: 0%

Q: `Cc1ccc(NC(=O)c2c(C)nc3sc(C(=O)NCc4ccccc4)c(N)c3c2-c2ccccc2Cl)c(C)c1` was tested. Which “% Inhibition” value did it give?
A: 77%

Q: How did the “% Inhibition” value turn out when `COc1cccc(CNCc2ccc3c(c2)OCO3)c1OCc1ccc(Cl)cc1Cl` was run?
A: -3%

Q: How did the “% Inhibition” value turn out when `CC(=O)Nc1cc2c(cc1NC(C)=O)N(C(C)=O)CC2` was run?
A: -15%

Q: Which “% Inhibition” value does the source give for `Cc1noc(Cl)c1CC(=O)N1CCCC(C)(C)CC1` here?
A: 38%

Q: With `COC[C@H](NC(=O)c1cccc(F)c1Cl)C(N)=O` as the compound, how does the “% Inhibition” value read?
A: -8%

Q: `Cc1nn(C)cc1-c1cc(C(F)(F)F)nc(N2CCOCC2)n1` was tested. Which “% Inhibition” value did it give?
A: -5%

Q: Which “% Inhibition” value does the source give for `Cn1nc(N)c2cc(C(F)(F)F)ccc21` here?
A: -2%

Q: `CN(C)c1noc(CN2CCc3ccc(F)cc3C2)n1` was tested. Which “% Inhibition” value did it give?
A: 25%

Q: `Cc1nn(C(C)(C)C)c2nc(C3CC3)cc(C(=O)N(C)c3ccccc3)c12` was tested. Which “% Inhibition” value did it give?
A: 81%

Q: How did the “% Inhibition” value turn out when `COc1cccc(-c2nn(-c3nc(-c4ccccc4)cc(C(F)(F)F)n3)c(-c3cccc(OC)c3)c2Cl)c1` was run?
A: 54%

Q: `COc1ccnc(CN2CCC[C@H](c3nc(-c4ccccc4)c[nH]3)C2)c1OC` was tested. Which “% Inhibition” value did it give?
A: 67%

Q: With `CCc1cccc(NC(=O)N2CCN(C3=CC4=NC[C@H](C)N4C=N3)CC2)c1` as the compound, how does the “% Inhibition” value read?
A: 46%

Q: For `O=C(c1ccc(O)cc1)C1CCN(C[C@H](O)C(F)(F)F)CC1`, which “% Inhibition” value is on record?
A: 5%

Q: How did the “% Inhibition” value turn out when `COc1ccc2c(c1)[n+](CC(=O)c1ccc(-c3ccc(Br)cc3)cc1)c(CO)n2C` was run?
A: 46%

Q: How did the “% Inhibition” value turn out when `CCN(CC)c1ccc(N2C(=O)c3c(Br)c(Br)c(Br)c(Br)c3C2=O)cc1` was run?
A: 5%

Q: With `O=C(NCc1ccccc1)c1cnn2c3c(cnc12)CCCCCC3` as the compound, how does the “% Inhibition” value read?
A: 2%

Q: `Cc1cccn(Cc2nnnn2C2CC2)c1=O` was tested. Which “% Inhibition” value did it give?
A: 3%

Q: With `CC(C)[C@H](Nc1ccc2nccnc2n1)c1nnc2n1CCC2` as the compound, how does the “% Inhibition” value read?
A: -8%

Q: With `O=C(COc1ccccc1Cl)Nc1ccc(C2(c3ccc(NC(=O)COc4ccccc4Cl)cc3)c3ccccc3-c3ccccc32)cc1` as the compound, how does the “% Inhibition” value read?
A: 0%

Q: With `CCn1cc(C)c(C(=O)O)c1CC(=O)NCc1ccc(F)cc1` as the compound, how does the “% Inhibition” value read?
A: -12%

Q: With `CC(=O)N1CCCN(S(=O)(=O)Cc2ccccc2Cl)CCNC(=O)[C@@H]2CCC[C@@H]21` as the compound, how does the “% Inhibition” value read?
A: 0%

Q: For `Cc1cccc(C)c1NC(=O)c1cc(-c2cccc3ccccc23)[nH]n1`, which “% Inhibition” value is on record?
A: 2%

Q: For `COc1cc([C@H](CC(=O)NC2CCN(Cc3ccccc3)CC2)N2Cc3ccccc3C2=O)cc(OC)c1OC`, which “% Inhibition” value is on record?
A: 33%

Q: `O=C(N[C@@H](Cn1nccn1)c1ccccc1)c1cc(Br)ccc1Cl` was tested. Which “% Inhibition” value did it give?
A: 65%

Q: Which “% Inhibition” value does the source give for `CC1(C)C2CCC13CS(=O)(=O)N=C3C2` (configuration not stated) here?
A: 3%

Q: Which “% Inhibition” value does the source give for `CCC(C)(C)NCC(=O)Nc1cc(F)ccc1F` here?
A: -13%

Q: For `Cc1cc(C)cc(Nc2nc(C)cc(=O)n2CC(=O)N2CCN(c3ccc(F)cc3)CC2)c1`, which “% Inhibition” value is on record?
A: -1%

Q: `Cc1cccc(Cc2c(C)nn(-c3nc(C)cc(C)n3)c2O)c1` was tested. Which “% Inhibition” value did it give?
A: -18%

Q: Which “% Inhibition” value does the source give for `O=C(c1c(F)cccc1F)N1C[C@@H]2CCCN2c2ccc(C(F)(F)F)cc21` here?
A: -13%

Q: How did the “% Inhibition” value turn out when `CCn1cc2c(n1)c(=O)n(Cc1ccc(C)cc1)c(=O)n2CC(=O)Nc1ccc(C)cc1C` was run?
A: -10%

Q: `Cn1c(-c2ccc(-c3ccccc3)cc2)cn2cc(-c3cccc(Br)c3)nc12` was tested. Which “% Inhibition” value did it give?
A: 0%

Q: How did the “% Inhibition” value turn out when `Cc1cccc(Oc2nc3ccccc3n3c(=O)n(CC(=O)NCc4ccc(Cl)cc4)nc23)c1C` was run?
A: -10%

Q: Which “% Inhibition” value does the source give for `COc1ccc(CNC(=O)Nc2ccc3c(c2)N(C(=O)c2ccccc2)CCC3)cc1OC` here?
A: 25%

Q: For `COc1ccccc1C(=O)Nc1ccc(N2CCCN(C)CC2)cc1C(=O)O`, which “% Inhibition” value is on record?
A: -12%

Q: With `CCCCNC(=O)Nc1cccc(C#CCN)n1` as the compound, how does the “% Inhibition” value read?
A: -2%

Q: `CC(C)(C)n1nc2nc(NCCN3CCCCC3)nc(-c3ccc(F)c(Cl)c3)c2c1N` was tested. Which “% Inhibition” value did it give?
A: 62%

Q: For `Cc1ccc(OCC(=O)Nc2ccc(N3CCn4c(nc5ccccc54)C3)cc2Cl)cc1`, which “% Inhibition” value is on record?
A: -17%

Q: How did the “% Inhibition” value turn out when `Cc1cc(NC(=O)c2ccccn2)n(-c2nc3ccccc3o2)n1` was run?
A: 88%

Q: `C[C@@H]1NC(=O)N(C2CCCN(Cc3cccc(C(F)(F)F)c3)C2=O)C1=O` (some centres not stated) was tested. Which “% Inhibition” value did it give?
A: -11%

Q: Which “% Inhibition” value does the source give for `Cc1cccc(CN(C(=O)C2CCCC2)c2ccc(CC(=O)NCCN3CCOCC3)cc2)c1` here?
A: 9%

Q: Which “% Inhibition” value does the source give for `COc1nc(NC2CCS(=O)(=O)CC2)ncc1F` here?
A: 75%

Q: How did the “% Inhibition” value turn out when `C=CCN1CCN(c2nccn3nc(-c4ccc(Cl)cc4)cc23)CC1` was run?
A: -3%

Q: Which “% Inhibition” value does the source give for `Cc1oc(=S)n2c1C[C@@H](c1ccccc1)N(Cc1ccccc1)C2` here?
A: -15%

Q: With `Cc1cc(CN(C)c2cc(C3CC3)nc(N(C)Cc3cc(C)on3)n2)no1` as the compound, how does the “% Inhibition” value read?
A: -13%

Q: `CC(CNc1ccccn1)N1CCOCC1C` (configuration not stated) was tested. Which “% Inhibition” value did it give?
A: -5%

Q: How did the “% Inhibition” value turn out when `Cc1ccccc1CNC(=O)CN(C(C)C)C1CCOCC1` was run?
A: 21%

Q: Which “% Inhibition” value does the source give for `COc1ccc(-c2nnc(COc3ccc(-c4ccccc4)cc3)s2)cc1` here?
A: -7%
